This is a sample that favours compounds with a hit; in the whole collection about 32% have one here.
PostGolgi yeast: growth inhibition of a yeast mutant, post-Golgi transport screen | 0.9% of 98,000 active | inhibition, % at 10 µM | post-Golgi transport phenotypic cell assay | AID 739;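 also: yeast cells grown in 1536-well plates; yeast grown about 18 h at 30C before absorbance read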
CYP2C9 inh: inhibitors of human CYP2C9 | CYP2C9 Supersomes, luciferin-H conversion, luminescence | 20% of 96,000 active | inhibition, % at 5 µM | AID 777;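 active = blocking of liver enzyme CYP2C9 beyond about 50% at 5 µM, limit read from the data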
CYP2C9 act: CYP2C9 (human) activation. activation factor at 5 µM. AID 1024. 1.4% of 96,000 active. recombinant CYP2C9, luciferin-H conversion, luminescence; stronger effect = higher value; factor 1 = untreated enzyme, 0 = blocked. P11712;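 active = activation factor of 2 or more for CYP2C9 at a 5 µM dose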;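 also: 0 = sulfaphenazole-blocked wells and 1 = vehicle-only wells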
CYP2C19 activ: activators of human cytochrome P450 2C19 | 96,000 tested, under 10 active | P33261 | activation factor at 5 µM | recombinant CYP2C19, luciferin-H EGE luminescence; stronger effect = higher value; 0 = fully inhibited enzyme, 1 = untreated enzyme;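 active = activation factor of at least 2 at 5 µM in the primary screen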;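 also: 0 = wells with 2.5 mM tranylcypromine and 1 = vehicle-only wells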
Target sequence (P33261 whole entry, looked up): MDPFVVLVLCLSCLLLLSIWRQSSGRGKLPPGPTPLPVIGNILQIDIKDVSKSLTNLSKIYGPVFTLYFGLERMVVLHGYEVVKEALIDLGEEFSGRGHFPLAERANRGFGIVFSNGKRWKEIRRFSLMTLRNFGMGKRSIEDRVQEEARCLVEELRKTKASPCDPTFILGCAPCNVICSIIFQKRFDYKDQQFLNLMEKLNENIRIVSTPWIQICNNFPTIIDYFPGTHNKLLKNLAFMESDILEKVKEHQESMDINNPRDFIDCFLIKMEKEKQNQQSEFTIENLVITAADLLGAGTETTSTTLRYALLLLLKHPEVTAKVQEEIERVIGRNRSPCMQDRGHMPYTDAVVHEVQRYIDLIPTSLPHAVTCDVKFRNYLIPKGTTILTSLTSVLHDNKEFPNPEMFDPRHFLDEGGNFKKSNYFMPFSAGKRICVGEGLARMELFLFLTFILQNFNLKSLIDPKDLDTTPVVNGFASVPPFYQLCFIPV
CYP2C19 inh: blocks human cytochrome P450 2C19. CYP2C19 Supersomes, luciferin-H EGE luminescence, 30 min. P33261. 21% of 96,000 active. inhibition, % at 5 µM;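 active = CYP2C19 inhibition above a set limit at 5 µM in the primary screen, cut at about 50% in these data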;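 also: plate controls were negative control wells for no effect and 2.5 mM tranylcypromine positive control for full effect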
PostGolgi ctrl: yeast control strain growth, post-Golgi counter-screen; efflux-deficient yeast background strain, growth absorbance A615, 16 h; inhibition, % at 10 µM; 5% of 98,000 active; AID 738
An asterisk follows results filed as active; / = not tested or not shown. Rule as the data show it, unless noted: active = inhibition above about 30%; inactive = the rest.

SMILES | PostGolgi yeast | CYP2C9 inh | CYP2C9 act | CYP2C19 activ | CYP2C19 inh | PostGolgi ctrl
Cc1cc(NC(=O)C2CCN(S(=O)(=O)c3cnc[nH]3)CC2)ccc1Br | 2 | 79* | 0.2 | 0.5 | 45 | -1
CCOc1ccccc1N1CCN(S(=O)(=O)CC)CC1 | -6 | 24 | 0.8 | 0.7 | 35 | -1
CCC(C)C(=O)Nc1cc(C(=O)OC)cc(C(=O)OC)c1 (stereo not given) | -2 | 61* | 0.4 | 0.8 | 22 | 0
O=C(c1cccc(Cl)c1Cl)N1CCN(c2ccccn2)CC1 | 6 | 46 | 0.5 | 0.5 | 45 | -2
CC(C)C(NS(=O)(=O)c1cccs1)C(=O)N1CCc2ccccc2C1 (stereo not given) | 4 | 43 | 0.6 | 0.2 | 79* | 2
O=C(CC(C(=O)O)C1CCCO1)NCc1ccccc1 (stereo not given) | -7 | -18 | 1.2 | 1.2 | -17 | 0
N#Cc1c(Sc2ncc(C(F)(F)F)cc2Cl)nsc1C/C=N\OCc1c(F)cccc1Cl | -7 | -83 | 1.8 | 0.7 | 33 | 4
C=CCNS(=O)(=O)c1ccc(OCC(=O)OCC)cc1 | 4 | 27 | 0.7 | 1 | 2 | 5
CC(C)N(Cc1nc(-c2ccccc2)no1)C(=O)c1ccc2c(c1)OCO2 | 2 | 43 | 0.6 | 0.3 | 69* | 10
Cc1ccnc(SCCn2c(N3CC(C)CC(C)C3)nc3c2c(=O)n(C)c(=O)n3C)n1 (stereo not given) | -1 | 41 | 0.6 | 0.8 | 19 | 18
CCOc1cc(CNc2ccc3cn[nH]c3c2)ccc1OC | -1 | 75* | 0.3 | 0.1 | 88* | 0
Cc1occc1-c1nnc(SCC(=O)NC(=O)NC(C)C)n1N | -3 | -6 | 1.1 | 1 | 1 | -4
O=C(CSc1nnnn1C1CCCCC1)N1c2ccccc2Sc2ccccc21 | 21 | 43 | 0.6 | 1 | 3 | 22
Cc1ccc(-c2nc(C#N)c(NCc3ccco3)o2)cc1 | -4 | 58* | 0.4 | 0.6 | 40 | 24
C/C(N)=C(/C#N)C(=O)CSc1nnc(-c2ccc3c(c2)OCO3)o1 | 8 | -10 | 1.1 | 0.8 | 21 | -3
CC(C(=O)NC(=O)NC1CCCCC1)N1CCN(C(c2ccccc2)c2ccccc2)CC1 (stereo not given) | 2 | 84* | 0.2 | 0.7 | 26 | 28
Cc1nn(-c2ccccc2)c(C)c1/C=N/NC(=O)c1cc(-c2ccc(Cl)s2)[nH]n1 | 54* | 16 | 0.8 | 0.8 | 22 | 46*
Cc1cccc(N(CC(=O)Nc2c(C)n(C)n(-c3ccccc3)c2=O)S(C)(=O)=O)c1C | -6 | 12 | 0.9 | 0.1 | 91* | 6
CCSc1nc2ccccc2n1CCC(=O)O | 8 | -12 | 1.1 | 1 | 3 | 21
COC(=O)c1c(-c2ccc(OC)c(OC)c2)csc1N | 10 | 46 | 0.5 | 0.4 | 60* | 0
CCOC(=O)CNC(=O)CSc1nnc(Cn2cnc3ccccc32)n1C | 1 | -3 | 1 | 1.1 | -10 | 8
CCOCC(=O)Nc1nc2ccc(S(C)(=O)=O)cc2s1 | -1 | 24 | 0.8 | 0.9 | 5 | 15
COc1ccc(CN(C)C(=O)COC(=O)c2ccc3c(c2)OCO3)cc1OC | -3 | 61* | 0.4 | 0.7 | 32 | 5
CN(C)CCCN1C(=O)c2oc3ccccc3c(=O)c2C1c1cccs1 (stereo not given) | -6 | 26 | 0.7 | 1 | 3 | 2
CCN(CCNC(=O)C1CCN(c2nnc(-n3cccc3)s2)CC1)c1ccccc1 | 4 | 87* | 0.1 | 0.2 | 83* | 13
SMILES | PostGolgi yeast | CYP2C9 inh | CYP2C9 act | CYP2C19 activ | CYP2C19 inh | PostGolgi ctrl
c1ccc2c(c1)nnn1c3ccccc3nc21 | 9 | 62* | 0.4 | 0.3 | 73* | -10
Cc1ccccc1OCC(=O)NCCN1CCCC1 | -4 | -6 | 1.1 | 1.1 | -6 | 35*
O=S(=O)(N1CCCCCC1)N1CCN(S(=O)(=O)N2CCOCC2)CC1 | 2 | 9 | 0.9 | 0.9 | 9 | 3
COc1cccc(-n2c(SCc3c(C)noc3C)nnc2-c2cccc(S(=O)(=O)N(C)C)c2)c1 | -7 | 31 | 0.7 | 0.7 | 28 | -1
CNc1nc(-c2ccccc2)cc(C(F)(F)F)c1C#N | 6 | 17 | 0.8 | 0.8 | 21 | 3
CNc1oc(-c2ccccc2)nc1C#N | 13 | 5 | 0.9 | 0.7 | 30 | 1
O=C(CN1C(=O)c2ccccc2C1=O)Nc1ccc2c(c1)OCO2 | -4 | 28 | 0.7 | 0.9 | 5 | -17
O=C(CCSc1nc(-c2ccco2)cc(C(F)(F)F)n1)Nc1ccc2c(c1)OCO2 | 0 | 60* | 0.4 | 0.4 | 64* | 21
COc1ccc(-n2c(C)nnc2SCC(=O)N2C(C)CCCC2C)cc1 (stereo not given) | 0 | 6 | 0.9 | 1 | -1 | -3
N#CCCn1c(SCC(=O)NCc2ccco2)nc2ccccc21 | -9 | -32 | 1.3 | 0.6 | 42 | 5
Cc1nn(-c2ccccc2)c(Cl)c1/C=N/NC(=O)c1ccco1 | 0 | -4 | 1 | 1 | -4 | -3
CC(=O)N1c2c(cc(Br)cc2S(=O)(=O)N2CCN(C(=O)c3ccco3)CC2)CC1C (stereo not given) | 4 | / | / | / | / | 9
Cc1[nH]c2c(ccc3ccccc32)c1C1C(CCN)C1(C)C (stereo not given) | 6 | 31 | 0.7 | 0.9 | 13 | 11
CCOC(=O)N1CCN(C(=O)/C(=C/c2cccc3ccccc23)NC(=O)c2ccc(OC)cc2)CC1 | 0 | 38 | 0.6 | 0.9 | 12 | 2
CC(C)(C)c1cc(Cc2ccccc2)[nH]n1 | 3 | 31 | 0.7 | 0.2 | 82* | 11
c1ccc2c(-n3cccn3)cccc2c1 | 0 | -7 | 1.1 | 0.8 | 23 | -3
COc1cc2c(cc1NC(=O)CSc1nnc(Cc3cccs3)n1C)oc1ccccc12 | -9 | 57* | 0.4 | 0.8 | 15 | 35*
CCOC(=O)CNc1c(-c2ccccc2)nc2ccc(Cl)cn12 | 4 | 50 | 0.5 | 0.4 | 58* | 16
Cc1occc1-c1nnc(SCC(=O)c2ccc(F)cc2)n1Cc1ccco1 | -2 | 60* | 0.4 | 0.8 | 16 | 14
CC12CC(NC(=O)N1CCc1ccccc1)c1ccccc1O2 (stereo not given) | -2 | 29 | 0.7 | 0.2 | 79* | 16
CC(C)(C)c1cc(CN2CCC(O)CC2)cc(C(C)(C)C)c1O | -1 | 14 | 0.9 | 0.9 | 8 | 2
Cc1cccc(/C(N)=N/OC(=O)CCc2ccccc2)c1 | 0 | 54* | 0.5 | 0.8 | 21 | 22
Cc1nc(OCC(=O)c2ccc(Cl)cc2)c(C#N)c2c1COC(C)(C)C2 | -6 | 18 | 0.8 | 0.5 | 52* | 11
COc1ccc2oc(=O)c(C(=O)Oc3ccc(NC(C)=O)cc3)cc2c1 | -2 | 8 | 0.9 | 0.9 | 9 | 14
COC(=O)c1ccc(NS(=O)(=O)N(C)C)cc1 | 10 | 79* | 0.2 | 0.1 | 87* | 22
C/C(N)=C(\C#N)C(=O)NCc1ccccn1 | -2 | 14 | 0.9 | 1 | 3 | 3

Screening results (PubChem BioAssay)
